From PubChem BioAssay
HEK293 tox: cytotoxic compounds in HEK 293 cells; HEK 293 viability, ATP luminescence (CellTiter-Glo), 48-72 h; Potency, µM (highest dose often 115 µM), usual class: inhibitors; 94,000 tested, 6.6% active; also: nearly all actives have a fitted effect of over 60% in size
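Luminescence from cellular ATP, measured with CellTiter-Glo, indicates HEK 293 viability. Cells plated at 250 cells/well are treated with compound for 48 or 72 hr at 37 degree Celsius before reagent addition.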
hNpr1 antagonist: human Npr1 receptor antagonism. 76,000 tested, 1.6% active. Potency, µM (top dose mostly 46.3 µM), actives largely listed as inhibitors. HEK293 hNpr1 GloSensor cGMP, ANP-stimulated luminescence. P16066; calls by dose curve; also: nearly all actives have a fitted effect of over 60% in size
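Compound pre-incubated 30 min at room temperature on GloSensor-loaded HEK293 cells stably carrying hNpr1 and the pGS-40F cGMP biosensor. Stimulation uses hNppA at 0.1 nM final; luminescence is taken at baseline and 20 min post-agonist.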
Luciferase inh: inhibitors of firefly (Photinus pyralis) luciferase | purified P. pyralis luciferase, luminescence, biochemical | Potency, µM (highest dose often 115 µM), usual class: inhibitors | 76,000 tested, 2.5% active | AID 1347043; also: nearly all actives have a fitted effect of over 65% in size
Target sequence (P08659 whole entry, looked up): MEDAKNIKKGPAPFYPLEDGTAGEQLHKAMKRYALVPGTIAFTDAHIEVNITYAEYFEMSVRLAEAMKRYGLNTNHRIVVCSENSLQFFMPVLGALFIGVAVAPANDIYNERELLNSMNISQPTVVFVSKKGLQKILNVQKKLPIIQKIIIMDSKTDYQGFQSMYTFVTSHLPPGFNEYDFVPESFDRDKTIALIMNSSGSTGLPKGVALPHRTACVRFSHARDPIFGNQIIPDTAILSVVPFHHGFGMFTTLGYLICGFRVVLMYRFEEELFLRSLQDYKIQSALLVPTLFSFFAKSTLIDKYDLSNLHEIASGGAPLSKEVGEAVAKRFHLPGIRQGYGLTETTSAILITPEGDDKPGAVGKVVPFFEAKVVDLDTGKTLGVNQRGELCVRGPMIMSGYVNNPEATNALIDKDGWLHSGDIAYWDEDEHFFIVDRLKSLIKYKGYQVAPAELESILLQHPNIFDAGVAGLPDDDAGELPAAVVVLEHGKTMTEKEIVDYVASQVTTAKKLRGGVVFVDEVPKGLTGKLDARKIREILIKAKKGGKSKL
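Cell-free enzyme assay, 10nM P. pyralis luciferase, luciferin and ATP each at 10uM. Inhibition profiled over a 6-point titration, read as luminescence.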
3T3 cytotox: cytotoxic compounds in NIH 3T3 cells; Potency, µM (top dose mostly 96.7 µM), most hits filed as inhibitors; 94,000 tested, 4.3% active; NIH 3T3 viability, CellTiter-Glo ATP luminescence, 48-72 h; also: nearly all actives have a fitted effect of over 55% in size
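ATP-dependent luminescence (CellTiter-Glo) served as the viability signal for NIH 3T3 cells treated with compound for 48 or 72 hr at 37 °C.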
Each line names hits and unclear results; the compound was inactive in the other large screens; ! = a repeat was not active. Sampled rows, rich in hits. Any-hit rate of the full collection: about 11%. Unless noted, calls follow the shape of the dose curve; as a rule, active = well fitted curve in the direction sought with a large enough effect; inconclusive = small, poorly fitted or top-dose-only effect, or another doubt; inactive = no such curve, though single readings can be large; an effect the other way counts as inactive or inconclusive.

COc1ccc(-c2ccc(C(=O)NC3CCOC3)cc2)nn1 (stereo unspecified)	none (no result: hNpr1 antagonist, Luciferase inh)
COc1ccc(CN2Cc3cc(NC(=O)c4ccccc4OC)ccc3OCC2=O)c(OC)c1	HEK293 tox 39.8µM, 3T3 cytotox 25.1µM
COc1ccnc(-c2nnc3ccc(N4CCc5ccccc5CC4)nn23)c1	HEK293 tox 56µM, 3T3 cytotox 50µM
CN(C)C(=O)[C@@H]1CN(Cc2ccc(F)cc2F)C[C@H]1CO	none
O=C(NC1CCN(c2nccc(Nc3ccccc3F)n2)CC1)c1ccc(F)cc1	HEK293 tox inconclusive, 3T3 cytotox 35µM (no result: hNpr1 antagonist, Luciferase inh)
CCCc1nc(C)cc(N2CCC(NCCc3ccc(Cl)cc3)CC2)n1	HEK293 tox 14µM, 3T3 cytotox inconclusive
CC1CCC2(CC1)NC(=O)N(CC(=O)Nc1ccc(Cl)cc1)C2=O (stereo unspecified)	HEK293 tox inconclusive, 3T3 cytotox 11µM
COC1C(=O)N(c2cccc(F)c2)C12CCN(S(=O)(=O)c1ccc(C#N)cc1)CC2 (stereo unspecified)	none
CCN1c2cc(C(=O)Nc3ccc(OC)cc3C)ccc2C(=O)N2CCCCCC21 (stereo unspecified)	HEK293 tox inconclusive
COc1ccc(Cn2c3c(c(=O)n2Cc2ccccc2)CCN(C(=O)CCc2cccnc2)C3)cc1	3T3 cytotox 6.3µM
CC(=O)NC1(C)CCN(Cc2ccc(-c3ccc(N4CCOCC4)cc3)cc2)C1 (stereo unspecified)	HEK293 tox inconclusive, Luciferase inh inconclusive, 3T3 cytotox inconclusive
CC(Cc1ccncc1)Nc1nccc(-c2cnn(-c3ccccc3)c2)n1 (stereo unspecified)	HEK293 tox 39.8µM, Luciferase inh inconclusive, 3T3 cytotox inconclusive
CCN1C(=O)CCN(Cc2cn(C)c3ccc(OC)cc23)CC12CCOCC2	HEK293 tox inconclusive, 3T3 cytotox 31.6µM
O=C1Cc2c(-c3ccccc3)n[nH]c2CN1CCOc1ccccc1	hNpr1 antagonist 13µM, Luciferase inh inconclusive, 3T3 cytotox inconclusive
C[C@@H]1C(=O)O[C@H]2[C@H]1CC[C@@]1(C)Cc3sc(NC(=O)c4ccc(F)c(Cl)c4)nc3[C@@H](C)[C@H]21	HEK293 tox inconclusive
CC1Oc2ccc(NC(=O)c3ccc(F)cc3)cc2CN(Cc2ccccc2Cl)C1=O (stereo unspecified)	HEK293 tox inconclusive, 3T3 cytotox inconclusive
COc1ccc(NC(=O)Cn2c(-c3ccccc3)nc(C)c(CCO)c2=O)cc1OC	HEK293 tox inconclusive, 3T3 cytotox inconclusive
O=C(CCc1ccnc(N2CCOCC2)c1)Nc1ccc2c(c1)OCO2	Luciferase inh 35µM
OC1(CN2CCCCC2)CCN(c2cccc(C(F)(F)F)n2)C1 (stereo unspecified)	none
Cc1ccc(S(=O)(=O)N2CCCC(Cn3c(C)nc4cccnc43)C2)cc1 (stereo unspecified)	HEK293 tox inconclusive, 3T3 cytotox inconclusive
COCCN1CCOc2nc(-c3ccc(Oc4ccccc4)cc3)ncc2C1=O	HEK293 tox 56µM, hNpr1 antagonist 22µM, Luciferase inh 22µM, 3T3 cytotox inconclusive
COc1ccc(-c2cnc3[nH]cc(CC(=O)N4CCOCC4)c3c2)cn1	HEK293 tox inconclusive, Luciferase inh inconclusive, 3T3 cytotox 25µM
COc1ccc(C2(C(=O)NCCc3ncc(C)n3C3CC3)CC2)cc1	HEK293 tox inconclusive
COc1cccc(-c2cnc3n[nH]c(-c4ccc(F)cc4C)c3n2)c1	3T3 cytotox inconclusive
COc1ccc(-c2cc(N3CCCC(NC(=O)c4cc5ccccc5[nH]4)C3)n[nH]2)cc1 (stereo unspecified)	HEK293 tox inconclusive, Luciferase inh 8.9µM, 3T3 cytotox inconclusive
COc1ccnc(-c2nnc3ccc(N4C[C@@H](C)O[C@@H](C)C4)nn23)c1	HEK293 tox inconclusive, 3T3 cytotox 32µM
O=C(NCc1ccc(C(F)(F)F)cc1)C1CCCN(Cc2cccc(-c3ccsc3)c2)C1 (stereo unspecified)	HEK293 tox inconclusive, 3T3 cytotox 35µM (no result: hNpr1 antagonist, Luciferase inh)
NC(=O)c1cccnc1N1CCC(n2cc(-c3ccccc3Cl)nn2)CC1	HEK293 tox 79µM
COc1ccc(NC(=O)NC[C@H]2COCc3nc4ccccc4n32)cc1	Luciferase inh 89µM, 3T3 cytotox inconclusive
O=C(O)C1CCc2sc(C(=O)N3CCCC3)cc2C1 (stereo unspecified)	3T3 cytotox inconclusive
COc1cccc(-c2cccc(CN3CCCC3C(=O)NC3CC3)c2)c1 (stereo unspecified)	HEK293 tox 45µM, 3T3 cytotox inconclusive (no result: hNpr1 antagonist, Luciferase inh)
COc1cccc(-c2cc(C(=O)NCc3cccc(C(F)(F)F)c3)c3cnn(C)c3n2)c1	HEK293 tox 25µM, 3T3 cytotox inconclusive (no result: hNpr1 antagonist, Luciferase inh)
Cc1ccc(C2Cn3cnc(C(=O)N4CCC(C(=O)NCc5ccccc5F)CC4)c3CO2)cc1 (stereo unspecified)	Luciferase inh inconclusive
CN1CCC2(C1)CN(CC1CC1)c1ccc(C(=O)Nc3ccccc3)cc12 (stereo unspecified)	HEK293 tox inconclusive, Luciferase inh inconclusive, 3T3 cytotox inconclusive
Cc1cc(=O)n(CC(=O)Nc2cc(Cl)ccc2C)c(N(C)Cc2ccccc2)n1	HEK293 tox 25µM, 3T3 cytotox inconclusive
Cc1ccc(C(=O)N[C@@H]2CN(Cc3ccncc3)C[C@H]2CN(C)C)cc1C	HEK293 tox 25µM
Cn1cc(CN2CCOC[C@H]2c2ncc(C(C)(C)C)[nH]2)c2ccccc21	HEK293 tox 63.1µM, 3T3 cytotox inconclusive
O=C(C1CCCC1)N1CCN(c2nccc(Nc3ccccc3Cl)n2)CC1	HEK293 tox inconclusive, 3T3 cytotox 14µM (no result: hNpr1 antagonist, Luciferase inh)
O=C1CCN(Cc2ccncc2)CCCC(C(=O)NCc2cccc(C(F)(F)F)c2)CCN1 (stereo unspecified)	none
c1ccc2c(c1)CC(n1ccnc1-c1cc3n(n1)CCCNC3)C2	HEK293 tox 79µM, 3T3 cytotox inconclusive
Cc1cc(C)c(CNC(=O)c2cc(-c3ccccc3O)cc3c2OCCN3C(C)C)c(=O)[nH]1	HEK293 tox inconclusive, 3T3 cytotox inconclusive
O=C(c1ccc(C(F)(F)F)cc1)N1CCC(C(=O)N2CCC(c3nc4ncccc4[nH]3)C2)CC1 (stereo unspecified)	none (no result: hNpr1 antagonist, Luciferase inh)
CN(Cc1ccccc1C(F)(F)F)C(=O)c1ccc(C(F)(F)F)cc1	HEK293 tox inconclusive, 3T3 cytotox inconclusive
Cc1cnc(NC(=O)c2ccc3c(c2)OCCN(Cc2ncccn2)C3)s1	HEK293 tox inconclusive, Luciferase inh 40µM
O=C(Nc1ccccc1)[C@@H]1OCC(=O)N(C2CC2)[C@H]1c1ccccc1	none (no result: hNpr1 antagonist, Luciferase inh)
CN(Cc1cccnc1)c1nc2c(c(=O)[nH]1)CCN(Cc1ccccc1)CC2	none
COCC1CN(Cc2ccc(C(C)C)cc2)CC12CCNCC2 (stereo unspecified)	HEK293 tox 45µM, 3T3 cytotox inconclusive
O=C(Nc1ccc2c(c1)OCCO2)N1CCC(Cc2nc(-c3cccnc3)n[nH]2)C1 (stereo unspecified)	none
Cn1nc(C(=O)N2CCC(Cc3nc(C4CC4)n[nH]3)C2)c2ccccc21 (stereo unspecified)	none
CC(=O)N1CCN(C(=O)c2ccc3nnc(-c4ccc(F)cc4)n3c2)CC1	none (no result: hNpr1 antagonist, Luciferase inh)
CC(Cc1ccncc1)Nc1nccc(-c2cnn(-c3ccccc3F)c2)n1 (stereo unspecified)	HEK293 tox 35.5µM, Luciferase inh inconclusive, 3T3 cytotox inconclusive
COc1ccc(NC(=O)N2CC(Oc3ccc(-c4nc(-c5ccccc5)no4)cc3)C2)cc1	HEK293 tox inconclusive, Luciferase inh 1.4µM
CC(C)(C)C(=O)N1CCC2(CC1)NCCc1c2[nH]c2ccccc12	HEK293 tox inconclusive
Cc1ccc(C(=O)NC2CCN(c3nccc(Nc4ccccc4Cl)n3)CC2)cc1	none (no result: hNpr1 antagonist, Luciferase inh)
